Reference: PubChem BioAssay AID720 (The Scripps Research Institute Molecular Screening Center, 2007)
Hit rate of the full screen: of about 97,000 compounds, about 140 (0.14%) were called active. This is one part of a sample in which actives are shown more often than they occur. A number with no mark means an inactive call.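 How the source made its calls: active means inhibition above the screen-wide mean inhibition plus 3 SD (cut at about 15% in these data); inactive means the rest.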

These compounds were tested against Ephrin type-B receptor 4 (Homo sapiens) (UniProt P54760) (assay: EphB4-ephrin-B2 interaction antagonists, primary screen, biochemical, TNYL-RAW peptide probe, fluorescence polarization (AID 720;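 further: 0% = DMSO wells and 100% = excess unlabeled TNYL-RAW peptide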)). Details: EphB4 LBD / TNYL-RAW-Alexa532 peptide, at 7 µM, hits give high values.
Sequence of Ephrin type-B receptor 4 (Homo sapiens) (P54760 whole entry, looked up, the tested form may be a part): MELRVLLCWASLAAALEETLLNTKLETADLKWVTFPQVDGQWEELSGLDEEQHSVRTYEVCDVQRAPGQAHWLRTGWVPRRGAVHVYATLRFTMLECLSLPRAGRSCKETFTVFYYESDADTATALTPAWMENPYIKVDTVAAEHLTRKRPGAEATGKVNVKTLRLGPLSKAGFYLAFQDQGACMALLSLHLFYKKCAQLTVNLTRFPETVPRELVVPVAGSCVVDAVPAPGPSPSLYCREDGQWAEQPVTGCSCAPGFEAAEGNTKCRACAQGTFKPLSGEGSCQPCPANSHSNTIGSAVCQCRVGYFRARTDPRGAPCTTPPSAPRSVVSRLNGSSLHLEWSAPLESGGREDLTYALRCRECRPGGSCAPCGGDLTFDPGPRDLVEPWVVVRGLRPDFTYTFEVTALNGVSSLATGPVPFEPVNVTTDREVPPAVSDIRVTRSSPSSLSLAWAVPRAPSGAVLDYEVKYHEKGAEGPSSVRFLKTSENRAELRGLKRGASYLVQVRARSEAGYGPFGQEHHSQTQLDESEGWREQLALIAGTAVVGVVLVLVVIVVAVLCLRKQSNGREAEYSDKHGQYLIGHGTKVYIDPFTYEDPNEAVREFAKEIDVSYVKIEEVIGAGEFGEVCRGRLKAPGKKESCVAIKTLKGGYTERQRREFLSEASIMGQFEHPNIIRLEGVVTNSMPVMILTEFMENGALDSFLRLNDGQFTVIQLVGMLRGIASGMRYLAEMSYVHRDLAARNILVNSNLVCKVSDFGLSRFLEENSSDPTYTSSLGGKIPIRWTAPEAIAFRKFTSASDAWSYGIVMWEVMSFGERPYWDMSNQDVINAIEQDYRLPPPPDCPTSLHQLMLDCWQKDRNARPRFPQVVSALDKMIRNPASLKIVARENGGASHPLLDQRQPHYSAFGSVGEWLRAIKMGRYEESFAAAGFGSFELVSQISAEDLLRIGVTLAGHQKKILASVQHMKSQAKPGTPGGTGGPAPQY

Compound	inhibition
CN(C)/C=C(/C(=O)c1ccc(Cl)cc1)S(=O)(=O)c1ccccc1	-11.6%
O=C(Nc1cccc2ccccc12)N1CCN(Cc2ccc3c(c2)OCO3)CC1	0.42%
COCCn1c(=S)[nH]c2cc(C(=O)NCCc3ccc(OC)c(OC)c3)ccc2c1=O	-6.01%
CN(C)c1nc2n(c(=O)n1)CCO2	17.6% (active)
Cc1ccc(N2C(=O)CC(Sc3ncn[nH]3)C2=O)cc1 (stereo unspecified)	0.58%
NC(=O)COc1ccc(/C=N/NC(=O)C2CCCN2S(=O)(=O)c2ccc(Cl)cc2)cc1 (stereo unspecified)	0.72%
CC(C)C(=O)NC(NC(=S)NC1CCS(=O)(=O)C1)C(Cl)(Cl)Cl (stereo unspecified)	2.04%
c1ccc(-c2nc(NCc3ccco3)c3ccccc3n2)cc1	4.23%
CCCn1c(C)cc(C(=O)COC(=O)c2c(C)nn(-c3ccccc3)c2C)c1C	0.32%
O=c1nc(N2CCOCC2)nc2n1CCO2	-6.76%
O=c1[nH][nH]c(C(F)(F)F)c1C=NCc1ccccc1Cl	2.43%
O=C(COc1ncnc2c(Cl)cc(Cl)cc12)N1CCN(S(=O)(=O)c2ccccc2)CC1	-7.07%
COc1ccc(NC(=O)/C(Cl)=C(/Cl)S(=O)Cc2ccc(C)cc2)cn1 (stereo unspecified)	7.2%
COC(=O)c1cc(OC)ccc1-c1ccc(OC)cc1	-6.72%
Cc1ccccc1OC(=O)Cn1c(C(F)(F)F)nc2ccccc21	-8.85%
C=CCOc1c2ccc(C(=O)N(CC)c3ccc(OC)cc3)cc2nn1C	0.66%
Cc1cc(C)nc(SC(C)C(=O)N/N=C/c2cccs2)n1 (stereo unspecified)	2.66%
O=C(C1=C(O)C(=O)N(Cc2ccccc2)C1c1ccco1)c1ccco1 (stereo unspecified)	-8.37%
COc1cccc(C(=O)NNC(=O)c2ccccc2Br)c1	-7.4%
O=P(O)(CP(=O)(c1ccccc1)c1ccccc1)c1ccccc1O	4%
N/C(=N\OC(=O)c1cc(-c2ccccc2)nc2ccccc12)c1ccncc1	-5.76%
O=C(N/N=C\c1ccc(-c2ccc(Cl)c(Cl)c2)o1)C(=O)N1CCCC1	-0.37%
COc1ccc(C2C(C(C)=O)=C(O)C(=O)N2Cc2cccnc2)cc1 (stereo unspecified)	1.74%
C/C(=N\NC(=O)c1nc(C)cc(C)n1)c1ccccc1	3.33%
CCOCCn1c(C(C)C)nc2ccccc21	0.96%
CC1CCC2(CC1)NC(=O)N(CC(=O)c1cccn1C)C2=O (stereo unspecified)	4.98%
